# Reference: PubChem BioAssay AID651815 (National Center for Advancing Translational Sciences (NCATS), 2012)
# Hit rate of the full screen: of about 2,100 compounds, about 1,100 (52%) were called active. Inconclusive results (about 29%) are left out. The set was probably picked from earlier hits. The list shows a part of the results. A number with no mark means an inactive call. Calls follow the shape of the dose curve; as a rule, active = well fitted inhibition curve with a large enough effect; inconclusive = small, poorly fitted or top-dose-only effect; inactive = no such curve, though single readings can be large or run the other way.
# Molecular target: DNA dC->dU-editing enzyme APOBEC-3F (Homo sapiens) (UniProt Q8IUX4)
# Experiment: qHTS for inhibitors of Vif-A3F interactions: Cherry picks counterscreen; also: nearly all actives have a fitted effect of over 65% in size
# Details: HeLa A3F-eYFP/Vif cells, eYFP fluorescence, 24 h; series mostly up to 46.1 µM; activity, negative = inhibitor: at the top concentration
# Procedure, shortened: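 HeLa cells stably expressing A3F-eYFP and Vif, cultured overnight, then treated 24 h at 37 degrees C with compounds at several concentrations; yellow fluorescence (488 nm Ex/500-530 nm Em) imaged on Acumen; MG132 positive control.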
# % is scaled to controls: 0 for no effect and ±100 for the full control effect; potency is read from the fitted curve at half-maximal effect.
# Sequence of DNA dC->dU-editing enzyme APOBEC-3F (Homo sapiens) (Q8IUX4 whole entry, looked up): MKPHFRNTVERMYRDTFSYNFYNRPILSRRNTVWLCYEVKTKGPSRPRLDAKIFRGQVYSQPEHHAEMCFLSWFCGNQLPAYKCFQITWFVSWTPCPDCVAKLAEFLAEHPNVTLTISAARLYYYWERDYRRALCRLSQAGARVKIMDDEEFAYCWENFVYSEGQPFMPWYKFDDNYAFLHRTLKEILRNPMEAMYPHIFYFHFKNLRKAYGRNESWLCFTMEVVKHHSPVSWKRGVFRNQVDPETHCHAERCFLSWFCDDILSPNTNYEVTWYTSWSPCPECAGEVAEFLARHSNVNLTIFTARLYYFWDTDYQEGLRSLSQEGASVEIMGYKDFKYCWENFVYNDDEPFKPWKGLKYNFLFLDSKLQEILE
Compound,"activity, negative = inhibitor",Potency
COc1cc(C(=O)Nc2ccc(C)cc2)c2ccccc2n1,,1.77 µM (active)
Cc1ccc(N=Cc2c(O)n(-c3nccs3)c(=O)c3ccccc23)c(C)c1,-8.48%,
COc1cccc(Cn2c(-c3nonc3NC(C)=O)nc3ccccc32)c1,,9.2 µM (active)
CCOC(=O)c1c(Nc2ccc(Cl)cc2)sc(/C=C2\C=Nc3ccccc32)c1O,,14.6 µM (active)
O=C(O)CCCN1C(=O)/C(=C\C(Cl)=C\c2ccccc2)SC1=S,,7.04 µM (active)
CC(=O)Nc1cccc(-c2ccnc3c2CC(C)(C(=O)NCc2cccs2)O3)c1 (centres undefined),,4.44 µM (active)
N#C/C(=C/c1ccc(N2CCOCC2)o1)c1ccc(Cl)cc1,,4.61 µM (active)
O=C(O)CSc1c2ccccc2cc2ccccc12,-5.3% [at 36.9 µM],
Cc1ccc(S(=O)(=O)Nc2cc(Cl)c(O)c3ncccc23)cc1,-18.6% [at 36.9 µM],
O=C(NC(=S)N1CCN(c2ccccn2)CC1)c1ccccc1,12.7%,
C/C(=N\NC(N)=S)C12CC3CC(CC(C3)C1)C2,-4.36% [at 36.9 µM],
COc1ccc(Nc2nc3cc(C)ccc3cc2C#N)c(OC)c1,,1.58 µM (active)
Cc1ccc(S(=O)(=O)CCSc2nc(C)cc(C(F)(F)F)c2C#N)cc1,,12.5 µM (active)
COc1ccc(OC)c(NC(=O)Cn2c(=O)n(-c3ccc(Cl)cc3)c(=O)c3c(C)c(C)sc32)c1,,5.8 µM (active)
Fc1ccc2nc3[nH]c4ccccc4c3nc2c1,,0.886 µM (active)
COC(=O)C1C2CC3c4[nH]c5cc(OC)ccc5c4CCN3CC2CC(OC(=O)CC(C)=O)C1OC (centres undefined),,18.4 µM (active)
S=c1[nH]cnc2sc(-c3ccccc3)cc12,8.41%,

Compound,"activity, negative = inhibitor",Potency
Cc1cc(C)c(N2C(=O)CC(Sc3ccccc3N)C2=O)c(C)c1 (centres undefined),,15.8 µM (active)
O=c1c2ccccc2sc2ccc(NCCCN3CCOCC3)cc12,,16.4 µM (active)
CCN(CC)c1nc(C)c(C(=S)Nc2cc([N+](=O)[O-])ccc2Cl)s1,-0.0972%,
Cc1ccc(-c2cn3nc(-c4ccccc4)c(-c4ccccc4)nc3n2)cc1,,18.4 µM (active)
COc1cc(OC)c(OC)cc1/C=C1\Oc2cc(OCC(=O)N3Cc4ccccc4C[C@H]3C(=O)O)ccc2C1=O,,1.84 µM (active)
CC(C)CN(CC(C)C)c1ccc(/C=C/c2ccnc3ccccc23)cc1,,20.6 µM (active)
O=[N+]([O-])c1ccccc1C1Nc2cccc3cccc(c23)N1,9.7%,
COc1cc(/C=C2\SC(=S)N(NC(=O)c3ccccc3OC)C2=O)ccc1O,-11.7%,
CC1C/C(=N\NC(N)=S)c2cc(Cl)ccc2S1 (centres undefined),6.56%,
Cc1cc2nc3s/c(=C/c4ccc(-c5ccccc5C(=O)O)o4)c(=O)n3c2cc1C,,11.6 µM (active)
CCOC(=O)Nc1ccc2nc(-c3cscn3)[nH]c2c1,,5.59 µM (active)
Clc1ccc2c(c1)C(C1=NCCN1)c1ccccc1CS2 (centres undefined),,3.14 µM (active)
C[n+]1ccc(/C=C/c2c[nH]c3ccc(F)cc23)cc1,,8.2 µM (active)
CCCN(CCC)c1ccc(/C=C/c2ccnc3ccccc23)cc1,,20.6 µM (active)
O=c1[nH]c2ccccc2n2c(C(F)(F)F)nnc12,,16.4 µM (active)
COc1cc2c(cc1OC)C(C)N(C(=O)c1cc(Cl)nc(Cl)c1)CC2 (centres undefined),-61.7% [at 36.9 µM],
CCCN1C=CC(=CC=C(C#N)C#N)C=C1,,17.7 µM (active)
